# In article PMC3404119, “Topology and Dynamics of the Zebrafish Segmentation Clock Core Circuit”:
# Key:
# [1] = biological target: T1, Her1-GFP homodimer (zebrafish (Danio rerio), UniProt Q90463 1-328); assay: MITOMI; PPARgamma-mCherry co-present (non-interacting control); TnT SP6 wheat germ expression extract on MITOMI chip, 3 h at room temperature; salt and pH not stated; PBS used for washing; high values mean tight binding; conditions: protein: ivt; tags: C-terminal GFP; chain copies: 2; label: Cy5; dsDNA, one strand shown
# T1 sequence: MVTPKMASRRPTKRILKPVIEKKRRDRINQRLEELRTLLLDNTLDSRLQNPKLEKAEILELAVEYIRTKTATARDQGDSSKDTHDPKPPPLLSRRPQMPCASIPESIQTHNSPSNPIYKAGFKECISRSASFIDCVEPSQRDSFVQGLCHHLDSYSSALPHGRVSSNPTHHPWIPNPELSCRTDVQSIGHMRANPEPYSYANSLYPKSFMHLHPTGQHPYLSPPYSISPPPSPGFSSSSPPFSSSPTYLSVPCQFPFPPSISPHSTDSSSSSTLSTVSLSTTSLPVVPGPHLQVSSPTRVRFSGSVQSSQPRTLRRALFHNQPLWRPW
# [2] = biological target: T2, Her7 (coupled to chip, Fig 2D);Hes6-mCherry (zebrafish (Danio rerio);zebrafish …, UniProt Q9I9K1;Q6P0J1 1-206;1-226, |); assay: MITOMI; Her7:Hes6 heterodimer, Her7 coupled to chip and Hes6-mCherry in solution; TnT SP6 wheat germ expression extract on MITOMI chip, 3 h at room temperature; salt and pH not stated; PBS used for washing; high values mean tight binding; conditions: protein: ivt;ivt; copies: 1;1; label: Cy5; dsDNA, one strand shown
# T2 sequence 1: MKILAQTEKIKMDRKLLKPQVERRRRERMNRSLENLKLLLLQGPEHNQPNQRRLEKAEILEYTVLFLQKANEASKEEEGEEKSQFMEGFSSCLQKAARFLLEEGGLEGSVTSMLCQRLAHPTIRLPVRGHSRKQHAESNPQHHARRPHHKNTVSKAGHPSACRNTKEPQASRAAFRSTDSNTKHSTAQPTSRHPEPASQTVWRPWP
# T2 sequence 2: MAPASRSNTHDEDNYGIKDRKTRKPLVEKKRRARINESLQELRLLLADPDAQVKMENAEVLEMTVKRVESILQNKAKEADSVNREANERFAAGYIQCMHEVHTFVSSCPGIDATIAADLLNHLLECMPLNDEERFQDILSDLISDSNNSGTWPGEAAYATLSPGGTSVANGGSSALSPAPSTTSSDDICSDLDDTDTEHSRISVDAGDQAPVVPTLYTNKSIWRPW
Sequence,binding signal [1],binding signal [2]
TGACGCGTGTGA,0.118 ± 0.00595 relative affinity (strongest site = 1),0.387 ± 0.0053 relative affinity (strongest site = 1)
CTCCACGTGCCC,0.269 ± 0.00665 relative affinity (strongest site = 1),0.297 ± 0.00926 relative affinity (strongest site = 1)
GGGCACGTGCGC,0.406 ± 0.00899 relative affinity (strongest site = 1),0.542 ± 0.0166 relative affinity (strongest site = 1)
GCGCTCGTGCGC,0.0291 ± 0.00508 relative affinity (strongest site = 1),0.0861 ± 0.00202 relative affinity (strongest site = 1)
TGCCGCGTGCAC,0.033 ± 0.00214 relative affinity (strongest site = 1),0.163 ± 0.00188 relative affinity (strongest site = 1)
CATCACGTGAAA,0.018 ± 0.00636 relative affinity (strongest site = 1),0.0344 ± 0.00348 relative affinity (strongest site = 1)
CTGCACGTGCAT,0.0391 ± 0.00232 relative affinity (strongest site = 1),0.158 ± 0.00223 relative affinity (strongest site = 1)
GCCCACGGGCCC,0.144 ± 0.0313 relative affinity (strongest site = 1),0.0279 ± 0.00171 relative affinity (strongest site = 1)
TTCCACGAGAAA,0.0129 ± 0.000672 relative affinity (strongest site = 1),0.0286 ± 0.00127 relative affinity (strongest site = 1)
GTTCTCGTGTTT,0.0171 ± 0.0014 relative affinity (strongest site = 1),0.0265 ± 0.0016 relative affinity (strongest site = 1)
CAGCACGTGTCT,0.456 ± 0.0098 relative affinity (strongest site = 1),0.679 ± 0.014 relative affinity (strongest site = 1)
CAACACGGGGTG,0.026 ± 0.00978 relative affinity (strongest site = 1),0.0311 ± 0.0032 relative affinity (strongest site = 1)
GTACACGTGGCG,0.237 ± 0.00793 relative affinity (strongest site = 1),0.275 ± 0.00281 relative affinity (strongest site = 1)
TTGCACGTGTAC,0.0556 ± 0.0021 relative affinity (strongest site = 1),0.178 ± 0.00237 relative affinity (strongest site = 1)
GTTCACGTGTGC,0.0341 ± 0.00138 relative affinity (strongest site = 1),0.102 ± 0.00486 relative affinity (strongest site = 1)
GGTCGCGTGTGC,0.181 ± 0.0115 relative affinity (strongest site = 1),0.182 ± 0.00317 relative affinity (strongest site = 1)
TGCCGCGTGCCG,0.216 ± 0.0104 relative affinity (strongest site = 1),0.369 ± 0.00323 relative affinity (strongest site = 1)
ATACACAGTGCGC,0.0128 ± 0.000425 relative affinity (strongest site = 1),0.0208 ± 0.0021 relative affinity (strongest site = 1)
AGCCTCGTGTAA,0.0363 ± 0.00627 relative affinity (strongest site = 1),0.0516 ± 0.00244 relative affinity (strongest site = 1)
CTCCTCGTGTTG,0.0177 ± 0.000557 relative affinity (strongest site = 1),0.0605 ± 0.00276 relative affinity (strongest site = 1)
ATCCACGTGTCC,0.303 ± 0.0145 relative affinity (strongest site = 1),0.256 ± 0.00386 relative affinity (strongest site = 1)
